Shown are actives, neighbours in structure and some others; about 0.95% of the full set was active somewhere.
A488 fluor – A488 region autofluorescence; compound autofluorescence, A488 spectral region, dye equivalency; Compound Type: qHTS ECL - MLSMR; max dye equivalency, M; 59,000 compounds, 0.1% hits; AID 591
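Compounds pin-transferred into 100 mM Tris buffer, pH 8.0, incubated 15 min at room temperature, then imaged with 480 nm excitation/540 nm emission filters. Fluorescence converted to Alexa 488 dye-equivalent concentration via an on-plate six-point A488 standard curve.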
Resorufin autofl – compounds fluorescent in resorufin spectral region | Compound fluorescence, resorufin region 547/598 nm, buffer; stronger effect = higher value | max dye-equivalent concentration, M | 59,000 compounds, 0.04% hits
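Dye-equivalent concentration values derive from comparing each well's 547/598 nm fluorescence against resorufin standards included on every plate. Incubation was 15 min at room temperature in 100 mM Tris, pH 8.0.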
Rhodamine fluor – compound autofluorescence in rhodamine spectral region; 59,000 compounds, 0.05% hits; max dye-equivalent concentration, M; AID 594; Rhodamine-region fluorescence, 547/598 nm, Tris buffer; stronger effect = higher value; in the data active = max dye-equivalent concentration above about 11 nM; inconclusive = between about 1.1 nM and that limit
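Intrinsic compound fluorescence, ex 547 / em 598 nm, CCD imager. Tris 100 mM pH 8.0; 15 min RT. Output = rhodamine dye-equivalent concentration at each compound concentration.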
Fluorescein fluor – compound autofluorescence in fluorescein spectral region | Compound autofluorescence, 480/540 nm, fluorescein-equivalent; stronger effect = higher value | max fluorescein-equivalent concentration, M | 59,000 compounds, 0.91% hits | AID 593; in the data active = max fluorescein-equivalent concentration above about 10 nM; inconclusive = between about 1.1 nM and that limit
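Compounds (23 nL) in 100 mM Tris pH 8.0, 15 min at room temperature, then fluorescence read at 480 nm excitation/540 nm emission. Signal converted to fluorescein-equivalent concentration from an on-plate fluorescein standard curve.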
TexasRed autofl – compounds fluorescent in Texas Red spectral region; Compound fluorescence, Texas Red channel, 547/618 nm; stronger effect = higher value; AID 587; max dye-equivalent concentration, M; 59,000 compounds, 0.06% hits; in the data active = max dye-equivalent concentration above about 10 nM; inconclusive = between about 1.1 nM and that limit
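Dye-equivalent concentrations come from scaling compound signal (ex 547, em 618 nm) to six Texas Red standard concentrations run on every plate, after 15 min room-temperature incubation in pH 8.0 Tris (100 mM).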
A647 autofl – compound autofluorescence in A647 spectral region; max dye-equivalent concentration, M; Compound fluorescence, A647 channel (570/671 nm), Tris buffer; AID 592; 59,000 tested, under 10 active;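 also: values scaled relative to a standard on each plate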
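Tris 100 mM pH 8.0; cpd + A647 stds pin-transferred; 15 min RT; CCD imager, ex 570/em 671. Output = A647-equivalent conc. per cpd conc.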
Numbers without * were called inactive; i = inactive; ? = inconclusive; ! = a repeat was not active. Unless noted, no rule for the calls is given here.

SMILES	A488 fluor	Resorufin autofl	Rhodamine fluor	Fluorescein fluor	TexasRed autofl	A647 autofl
N=c1c(C(=O)NCc2ccc3c(c2)OCO3)cc2c(=O)n3ccccc3nc2n1Cc1cccnc1	i	i	i	?	i	4.4e-08
CC1CC=C2C(C#N)=C(N)C(C#N)(C#N)C(c3cccs3)C2C1 (stereo not drawn)	i	i	i	2.7e-08M*	i	2.4e-08
Nc1ncnc2nc[nH]c12.Nc1ncnc2nc[nH]c12.[Cl][Pt]([Cl])([Cl])[Cl]	i	i	i	i	i	1e-09
COc1ccc(-c2c3c(=O)n(C)c(=O)n(C)c3c3nnc4ccccc4n23)cc1	i	i	i	1.4e-08M*	i	1e-09
CSc1ncnc2c1ncn2[C@@H]1O[C@@H](CO)[C@H](O)O[C@@H]1O	i	i	i	i	i	1e-09
CCOC(=O)N1CC=C2C(C#N)=C(N)C(C#N)(C#N)[C@H](c3ccccc3OCC)[C@H]2C1	i	i	i	?	?	3.7e-09
CCOC(=O)c1cc2c(=O)n3ccccc3nc2n(Cc2ccc(Cl)cc2)c1=N	2.6e-08M*	i	i	3.4e-07M*	i	1e-09
COc1cccc(NS(=O)(=O)c2ccc(S(=O)(=O)N3CCOCC3)cc2)c1	i	i	i	1.1e-08M*	i	4.6e-09
CC1(C)CC[C@]2(C(=O)O)CC[C@]3(C)C(=CC[C@@H]4[C@@]5(C)CC[C@H](O)C(C)(C)[C@@H]5CC[C@@]43C)[C@@H]2C1	i	i	i	i	i	1e-09
COc1ccc(C(=O)Nc2nc(-c3cccs3)cs2)cc1	i	i	i	?	i	1.8e-08
COc1ccccc1CN1CC[C@@]2(CCCN(C(=O)c3ccncc3)C2)C1	i	i	i	i	i	3.9e-09
OC[C@@H]1O[C@@H](n2cnc3c(N[C@@H]4C[C@@H]5CC[C@H]4C5)ncnc32)[C@@H](O)[C@H]1O	i	i	i	i	?	2.3e-09
CN1CC=C2C(C#N)=C(N)C(C#N)(C#N)C(CCc3ccccc3)C2C1 (stereo not drawn)	?	i	i	4.3e-08M*	?	6.3e-09
CC(C)OCCCn1c(=NC(=O)c2ccncc2)c(C#N)cc2c(=O)n3ccccc3nc21	i	i	i	1.9e-08M*	i	1e-09
CCNc1ncc2nc(-c3cccs3)c(=O)n(CCC#N)c2n1	i	i	i	1.4e-08M*	i	1e-09
CCOC(=O)N1CC=C2C(C#N)=C(N)C(C#N)(C#N)[C@H](c3ccc(OC(C)C)c(OCC)c3)[C@H]2C1	i	i	i	i	i	1e-09
C=C1CC[C@@H]2O[C@]2(C)CC[C@@H]2[C@H]1CC2(C)C	i	i	i	i	i	2.6e-09
COc1cccc(C2=CC(c3ccc(C)cc3)n3ncnc3N2)c1 (stereo not drawn)	i	i	i	1e-08M*	?	6.2e-09
Cc1csc(NC(=O)c2sc3nc(-c4cccs4)ccc3c2N)n1	i	i	i	1.4e-08M*	i	1e-09
COc1cccc(C2C=C(c3ccc(Br)s3)Nc3ncnn32)c1OC (stereo not drawn)	i	i	i	1.5e-08M*	i	1e-09
O=[N+]([O-])c1ccc2c(N=Nc3ccc4ccccc4c3O)c(O)cc(S(=O)(=O)O)c2c1	i	i	i	?	i	6.3e-08
CCN1CCN(c2nc3ccccc3nc2C(C#N)C(=O)OCc2ccccc2)CC1 (stereo not drawn)	i	i	i	?	i	6.6e-09
C=CCOn1c(=O)c(-c2cc3ccccc3o2)[n+]([O-])c2ccccc21	i	i	i	1.9e-08M*	i	2.2e-08
O=C(O)[C@@H]1CCCN1Cc1cc2ccccc2c2ccccc12	i	i	i	?	i	5.7e-08
N#Cc1c(/N=C/c2cccs2)sc2c1CCC2	i	i	i	?	i	2.5e-08
SMILES	A488 fluor	Resorufin autofl	Rhodamine fluor	Fluorescein fluor	TexasRed autofl	A647 autofl
C[C@@H]1O[C@H](O[C@@H]2[C@@H](Oc3cc(O)c4c(c3)O[C@H](c3ccc(O)cc3)CC4=O)O[C@@H](CO)[C@@H](O)[C@H]2O)[C@@H](O)[C@H](O)[C@@H]1O	i	i	i	?	i	3e-08
CC1(C)[C@@H]2CC[C@@]1(CS(=O)(=O)Nc1ccccc1)C(=O)C2	i	i	i	i	i	4.2e-08
Cc1cc2nc3c(=O)[nH]c(=O)nc-3n(CC(O)C(O)C(O)CO)c2cc1C (stereo not drawn)	3.1e-08M*	?	?	7.8e-07M*	i	1e-09
Nc1nc(N)nc(CCCCc2nc(N)nc(N)n2)n1	i	i	i	i	?	1e-09
O=C1NC(c2ccccn2)Nc2sc3c(c21)CCC3 (stereo not drawn)	i	i	i	i	?	9.1e-09
CCOc1ccc(C2C(C#N)=C(N)SC(N)=C2C#N)cc1OC	i	i	i	?	i	3.8e-08
CCN1CC=C2C(C#N)=C(N)C(C#N)(C#N)[C@H](c3cccc(OC)c3OC)[C@H]2C1	?	i	i	9.6e-08M*	i	1e-09
c1ccc(N2CCN(c3nc4ccccc4n4nnnc34)CC2)cc1	i	i	i	1.9e-08M*	i	3.7e-08
N#CC(C(=O)NCCc1ccccc1)c1nc2ccccc2nc1N1CCOCC1 (stereo not drawn)	i	i	i	?	i	4.6e-08
N#CC(C(=O)NCCc1ccccc1)c1nc2ccccc2nc1N1CCCCC1 (stereo not drawn)	?	i	i	1.2e-07M*	i	3.9e-09
CCOC(=O)c1c(C)[nH]c(C=Nc2ccccc2)c1O	i	i	i	1.7e-08M*	?	3.6e-08
Cc1ccc(-n2c3c(cc(C(=O)NC4CCSC4=O)c2=O)C(=O)CCC3)cc1 (stereo not drawn)	i	i	i	1.1e-08M*	i	1.7e-09
O=C(O)CCCCCC[C@@H]1C(=O)NC(=O)N1CC[C@@H](O)C1CCCCC1	i	i	i	i	i	1e-09
CN(C)c1ccc(NC(=O)CCCc2ccccc2)cc1	i	i	i	?	?	3.9e-08
CCOc1ccc(C2C(C#N)=C(N)SC(N)=C2C#N)cc1OCC	i	i	i	1.4e-08M*	i	2.2e-08
C=CCN1C(=O)C2(c3ccccc31)C1CCCC=C1C(C#N)=C(N)C2(C#N)C#N (stereo not drawn)	i	i	i	i	i	1.5e-08
COc1cc(/C=C\C(=O)N2CCCCC2=O)cc(OC)c1OC	i	i	i	i	i	1.7e-08
CCCC(=O)Nc1ccc(NC(=O)c2ccccc2Cl)nc1	i	i	i	1.1e-08M*	i	1e-09
